# Screening results deposited in PubChem BioAssay by National Center for Advancing Translational Sciences (NCATS).
# The list is not random: actives were taken first. Their share in the collection is about 7.9%.
# HCMV inh – blocks human cytomegalovirus replication. HFF cells, HCMV-luciferase reporter, 72 h; active compounds read low. activity change, negative = inhibition, % at 57.5 µM. hit rate 4.5% among 410,000; in the data active = activity change below about -60%; inconclusive = no clear call, values can overlap the other calls; inactive = above about -39%
#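 Two-dose cell screen: HFF monolayers treated with compounds and infected with luciferase-expressing HCMV at 1 PFU/cell, 72 h at 37C, then lysed for luciferase measurement.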
# FMDV inh – blocks foot and mouth disease virus. FMDV antiviral cell-based qHTS. AID 1159524. hit rate 1.2% among 410,000. Potency, µM (titrated, usually from 57.9 µM), for the others: at the highest dose activity change, negative = inhibition, actives largely listed as inhibitors; calls by dose curve; tested in HEK293T cells; also: read-out not given here; potency is read from the fitted curve at half-maximal effect; nearly all actives have a fitted effect of over 45% in size
# LASV entry inh – Lassa virus entry inhibition; Lassa virus pseudotype entry inhibition, cell reporter; Potency, µM (top dose mostly 37.9 µM), for the others: top-dose activity change, negative = inhibition, actives largely listed as inhibitors; hit rate 1.2% among 300,000; calls by dose curve; tested in HEK293 cells; also: potency is read from the fitted curve at half-maximal effect; nearly all actives have a fitted effect of over 50% in size
# Marburg entry inh – inhibitors of Marburg virus binding or cell entry | Marburg virus pseudotyped entry inhibition, cell reporter | Potency, µM (series often up to 37.8 µM), inactives show top-dose activity change, negative = inhibition, most hits filed as inhibitors | hit rate 1.8% among 300,000 | AID 540276; calls by dose curve; tested in HEK293 cells; also: potency is read from the fitted curve at half-maximal effect
# HCV inh – HCV inhibition; hit rate 3.4% among 340,000; AID 651820; Huh7.5.1 HCVcc-Cre infection, luciferase reporter, 44 h; Potency, µM (doses to about 41.8 µM), without a hit: at the top dose activity change, negative = inhibition, actives largely listed as inhibitors; active = well fitted inhibition curve with a large enough effect; inconclusive = small, poorly fitted or top-dose-only effect, or another doubt; inactive = no such curve, though single readings can be large or run the other way; also: potency is read from the fitted curve at half-maximal effect
#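 Luciferase read-out (15 sec integration) after a 15 min room-temperature substrate step quantifies HCVcc-Cre infection. Cells, 1,000 per well, had compound added 4 h post-plating, then virus at ~0.5 moi, and were cultured 44 h.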
# Active calls of the source: *; ? = inconclusive; . = not tested or not shown; + = active, no number; [ ] = remark or other dose. % is scaled to controls: 0 for no effect and ±100 for the full control effect.
SMILES,HCMV inh,FMDV inh,LASV entry inh,Marburg entry inh,HCV inh
CCOC(=O)Nc1cc(C(=O)OCC)c(C)nc1C,-21,-20%,-11%,4%,22%
S=C(NCCCc1ccccc1)NCc1ccccc1,-83*,28%,-27%[46.1 µM],?,-14%
Nc1[nH]nc2nc(NCc3ccccc3)c3c(c12)CCN(Cc1ccccc1)C3,1,-22%,13µM*,?,-23%
CCN(c1ccccc1)S(=O)(=O)c1ccc(OC)c(NC(=O)Cc2ccccc2OC)c1,-17,0%,.,.,10µM*
CCOc1ccccc1-c1cc(C(=O)N/N=C/c2ccc3c(c2)OCO3)c2ccccc2n1,7,-4%,?,?,-4%
N#C/C(=C/c1ccc(Cl)cc1)c1nc(-c2ccc(Br)cc2)cs1,5,1%,12%[46.1 µM],.,.
O=C(c1nnsc1S(=O)c1ccc(Cl)cc1)N1CCOCC1 (stereo not drawn),-98*,35µM*,?,?,?
O=C(NC1CCN(S(=O)(=O)c2ccc(F)cc2)CC1)C1CCCCC1,22,-12%,8%[46.1 µM],1%[46.1 µM],11%
OCCN1C2=NCCCN2c2ccccc21,25,-10%,5%[46.1 µM],?,10%
CC1(C)OC(c2ccccc2)=C/C(=C/C=Nc2ccccc2)O1,28,-5%,-14%,-6%,?
CCOC(=O)C1(Cc2cccc(OC)c2)CCN(C/C=C/c2ccccc2)CC1,-38,?,?,7.9µM*,-17%
Nc1nonc1-n1nnc(C(=O)N/N=C/c2ccccn2)c1-c1ccccc1,0,-14%,12%[46.1 µM],?,9%
Cc1ccccc1Nc1cc(C(=O)NC2CCCCC2)c2ccccc2n1,-9,7%,-4%[46.1 µM],2%[46.1 µM],.
CN1CC(C(=O)c2ccc([N+](=O)[O-])cc2)C(c2ccc(Cl)cc2)C1 (stereo not drawn),-64*,-18%,4%,-23%[46.1 µM],-14%
Cc1ccc(S(=O)(=O)Nc2ccc3c4c(cccc24)CC3)c(C)c1,-70*,31%,-22%,?,-15%
O=C(NC1CCCC1)C(c1ccc(F)cc1)N(C(=O)c1csnn1)C1CC1 (stereo not drawn),9,25%,12%,16%[46.1 µM],-15%
CC(=O)Nc1ccc(NC(=O)c2c(C)nn(Cc3ccccc3Cl)c2C)cc1,-13,39%,-5%[46.1 µM],?,10%
Cc1ccc(-c2nnc(Nc3ccccc3)o2)cc1,?,.,?,1.6µM*,-10%
COc1ccc(C2=CC(c3ccc(F)cc3)n3ncc(C(=O)Nc4ccc(C)cc4)c3N2)cc1 (stereo not drawn),-88*,0%,?,.,.
COCCCNC(=O)C1CCN(c2nc3ccc(Cl)cc3[nH]2)CC1,?,12%,-7%[46.1 µM],.,.
CC(NC(=O)Nc1nnc(C(F)(F)F)s1)(C(F)(F)F)C(F)(F)F,-98*,?,3.5µM*,?,2.8µM*
Cc1oc(-c2ccccc2NC(=O)C2CCC2)nc1CNC(=O)c1cccc(C(F)(F)F)c1,.,9%,.,.,.
COc1cccc(CC(NC(C)=O)C(=O)NC2CCN(C(=O)c3ccc(Cl)cc3)CC2)c1OC (stereo not drawn),31,6%,5%,4%[46.1 µM],8%
OCCn1c(C(F)(F)F)nc2ccccc21,-5,-24%,25%,18%,9%
O=C(OCn1ncc(Cl)c(Cl)c1=O)c1ccc(C(F)(F)F)cc1,-86*,?,?,?,10µM*
SMILES,HCMV inh,FMDV inh,LASV entry inh,Marburg entry inh,HCV inh
CC(C)(C)c1cc(C2=CSC3=NCCN23)cc(C(C)(C)C)c1O,.,?,.,.,5.6µM*
CCC(C)(C)n1nnnc1C(c1cc2cc(C)cc(C)c2[nH]c1=O)N1CCN(Cc2ccc3c(c2)OCO3)CC1 (stereo not drawn),-60*,5.6µM*,1%,12%,23%
Cc1cccc(/C(N)=N/OC(=O)c2ccc(Cl)cc2Cl)c1,-8,-68%,?,?,?
CSc1ccc(CNC(=O)C(C)n2nc(C)c3c(C)n(-c4ccccc4)nc3c2=O)cc1 (stereo not drawn),-62*,-23%,?,?,?
CC(C)(C)c1ccc(CSc2cnn(C(C)(C)C)c(=O)c2Cl)cc1,-78*,?,.,.,?
CCCCC(CC)CNC(=O)CN1C(=O)NC2(CCc3ccccc32)C1=O (stereo not drawn),-14,-17%,?,?,-3%
COC(=O)c1sc2nc(CN3CCN(c4ccc(OC)cc4)CC3)[nH]c(=O)c2c1C,-80*,-3%,-15%,-5%,8%
COc1ccc(C(=O)N2CCC[C@@]3(CCN(Cc4ccccc4OC)C3)C2)cc1,.,-5%,.,.,.
CCN1C=CC(=C2C(=O)c3ccccc3C2=O)C=C1,-89*,4.5µM*,0.65µM*,1.8µM*,-7%
CC(C)NC(=O)C1(C)CN(S(C)(=O)=O)CC(=O)N1Cc1cccc(C(F)(F)F)c1 (stereo not drawn),-7,-7%,.,.,.
CSc1ccc(C2Nc3ccccc3-c3cc(C)nn32)cc1 (stereo not drawn),-5,1%,19%,?,10µM*
Cc1ccccc1C(=O)Nc1ccc(C(=O)N/N=C/c2ccc(O)cc2)cc1,-12,0%,?,?,?
O=C(NCc1ccco1)c1ccccc1-c1ccccc1,-80*,-15%,9%,15%,-4%
COc1ccc2cc(CNCc3nonc3C)c(N3CCCC(CO)C3)nc2c1 (stereo not drawn),.,13%,.,.,.
CC[C@]12c3[nH]c4cc(-c5ccco5)ccc4c3CCN1C(=O)[C@@H](CC(=O)NC/C=C(\C)CCC=C(C)C)C[C@@H]2C(=O)N1CCN(C(=O)C2CC2)CC1,-16,?,.,.,16µM*
O=C(Nc1ccc2oc(-c3cccc4c(Br)cccc34)nc2c1)c1cccc(Cl)c1,16,-19%,-2%[46.1 µM],.,.
Cc1ccc(C)c(N2CCN(C(=O)c3cccn4c(=O)c5sccc5nc34)CC2)c1,12,?,?,13µM*,?
CC(=O)c1cccc(NC(=O)CN2C(=O)c3ccccc3Sc3ncccc32)c1,21,40µM*,-11%[46.1 µM],.,.
CN(CCOc1ccc(Cl)cc1)C(=O)c1cccc(S(=O)(=O)N2CCN(c3ccccc3)CC2)c1,-25,?,.,.,3.5µM*
C[C@H](NC(=O)c1nc[nH]c1C(=O)NCc1ccccc1)c1ccccc1,40,-21%,.,.,?
COc1ccc(/C=N\NC(=O)COc2ccc(Cl)cc2Cl)c(C(=O)O)c1OC,-29,9%,1%,0%,4%
CCC(CC)C(=O)N1c2ccc(F)cc2CCC1C (stereo not drawn),-33,-13%,13%,2%,10%
COc1ccc(OCCCC(=O)Nc2nccs2)cc1,?,8%,16%,17%,-13%
CC(C)(C)n1ncc2c(=O)n(Cc3cc(F)c(Cl)cc3Cl)cnc21,-16,?,.,.,.
CSc1ccc(Cn2c(C)c(C(=O)NCc3ccc(C(C)C)cc3)sc2=O)cc1,-29,-30%,.,.,.
